MEKK2 WT-MEK5 = raises or lowers MEK5 binding to wildtype human MEKK2 PB1 domain. binding response (% of control), % at 10 µM. 290,000 tested, 1.1% active. bead flow cytometry, Alexa488-MEK5 binding to MEKK2 WT; actives lie on both sides. Q9Y2U5. AID 1531; in the data active means binding response below about 67% or above about 130%
MEKK3 PB1 HTS = MEKK3-MEK5 PB1 interaction, increase or decrease; Q99759; bead-based flow cytometry, Alexa488-MEK5 binding to MEKK3; actives lie on both sides; 0 = blocked by unlabeled MEK5, 100 = vehicle; binding response (% of control), % at 10 µM; 290,000 tested, 1.4% active;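 active means binding response more than 3 SD above or below the average of its plate-row segment, actives on both sides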;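 further: Alexa488 bead fluorescence after subtracting the streptavidin-only scavenger bead signal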
Target sequence (Q99759 whole entry, looked up): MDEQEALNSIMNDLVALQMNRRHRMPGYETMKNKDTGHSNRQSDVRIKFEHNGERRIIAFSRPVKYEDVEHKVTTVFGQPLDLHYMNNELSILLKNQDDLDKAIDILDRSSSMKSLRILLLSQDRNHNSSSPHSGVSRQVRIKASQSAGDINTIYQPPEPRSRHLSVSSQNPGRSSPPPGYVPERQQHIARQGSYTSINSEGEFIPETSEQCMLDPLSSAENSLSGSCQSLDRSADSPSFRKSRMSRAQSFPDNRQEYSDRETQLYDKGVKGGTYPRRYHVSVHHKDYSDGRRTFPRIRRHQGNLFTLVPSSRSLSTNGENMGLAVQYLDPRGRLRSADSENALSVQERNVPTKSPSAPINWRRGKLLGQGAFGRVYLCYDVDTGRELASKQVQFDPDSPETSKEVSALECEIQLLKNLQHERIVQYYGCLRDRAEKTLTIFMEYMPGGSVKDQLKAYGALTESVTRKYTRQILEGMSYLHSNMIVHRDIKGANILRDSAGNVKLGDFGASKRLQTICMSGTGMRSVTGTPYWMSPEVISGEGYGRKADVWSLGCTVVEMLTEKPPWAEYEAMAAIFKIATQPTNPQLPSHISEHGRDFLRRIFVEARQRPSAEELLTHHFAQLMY
CRFR2-BP ag = agonists of human CRF-binding protein/CRF-R2 receptor complex | AID 588473 | HEK293 CRF-R2/CRF-BP, calcium dye fluorescence (FLIPR); percent of saturating CRF peptide response | activation, % at 13.2 µM | 350,000 tested, 0.46% active;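 active means activation of at least 50%, plus an integration ratio under a set limit after plate pattern correction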;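 further: plate controls were neutral control wells without compound for no effect and CRF at EC100 for full effect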
CRFBP-R2 block = CRF-BP/CRF-R2 complex antagonism | 350,000 tested, 0.59% active | inhibition, % at 11.8 µM | HEK293 CRF-R2/CRF-BP, CRF-induced calcium fluorescence;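 active means inhibition of the ligand-induced calcium signal above about 50% at the single tested concentration, limit read from the data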
ABCB6 inh MLPCN = inhibitors of human ABC transporter ABCB6 | Q9NP58 | K562-ABCB6 porphyrin accumulation, flow cytometry, 1 h; hits give low values | fluorescence ratio to DMSO, % at 10 µM | 360,000 tested, 0.19% active | AID 602162;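 active means fluorescence ratio to DMSO below 75%, the collection mean minus 3 SD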;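 further: signal is porphyrin accumulated inside mitochondria; 100% equals median channel fluorescence of DMSO control wells; lower ratio means ABCB6 inhibition with less porphyrin fluorescence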
MEKK2mut PB1 HTS = signal of MEK5 binding to mutant human MEKK2 PB1 domain | bead flow cytometry, Alexa488-MEK5 binding to MEKK2 mutant | percent response, % at 10 µM | 290,000 tested, 0.35% active; in the data active means percent response above about 24%, passing the limit was not always enough
MEKK2wt confirm = raises or lowers MEK5 binding to wildtype human MEKK2, retest. binding response (% of control), % at 10 µM. AID 1892. 5,900 tested, 2.4% active. shares compounds with MEKK3 PB1 HTS. bead flow cytometry, Alexa488-MEK5 binding to MEKK2 WT; actives lie on both sides; in the data active means binding response below about 16% or above about 210%; inactive means in between
MEKK2mut-MEK5 = signal of MEK5 binding to mutant human MEKK2, retest; 5,900 tested, 2% active; shares compounds with MEKK3 PB1 HTS; bead flow cytometry, Alexa488-MEK5 binding to MEKK2 mutant; AID 1893; percent response, % at 10 µM; in the data active means percent response mostly above about 71%, no sharp cut-off; inactive means mostly below about 38%;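 further: higher means compound restores mutant binding toward wildtype level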
MEKK3-MEK5 inh = confirmation of inhibitors of MEK5 binding to human MEKK3; 5,900 tested, 1.8% active; binding response (% of control), % at 10 µM; bead flow cytometry, Alexa488-MEK5 binding to MEKK3; hits give low values; AID 1894; shares compounds with MEKK3 PB1 HTS;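 active means binding response below 72% of control, or above a set upper limit, though filed actives all read lower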;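 further: 100% = DMSO only wells and 0% = binding blocked by excess unlabeled MEK5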
* marks the source's active call; other numbers are inactive results; nt = not tested or not shown; ! = not confirmed by another sample; [ ] = dose if it differs, or a comment. Rows were chosen to be rich in hits. Some 2.9% of all compounds tested hit in one or more screens of this group.

SMILES | MEKK2 WT-MEK5 | MEKK3 PB1 HTS | CRFR2-BP ag | CRFBP-R2 block | ABCB6 inh MLPCN | MEKK2mut PB1 HTS | MEKK2wt confirm | MEKK2mut-MEK5 | MEKK3-MEK5 inh
CCOc1ccc(OCCC(=O)N(CCCOC)c2c(N)n(Cc3ccccc3)c(=O)[nH]c2=O)cc1 | nt | nt | 0 | -6 | 100 | nt | nt | nt | nt
CCC(=O)c1ccc(OCC(O)CN2CCN(C(c3ccccc3)c3ccccc3)CC2)cc1 (stereo not given) | 158* | 105 | -3 | -18 | 100 | 18 | 114 | 8 | 103
CCON1C(=O)C2(CCCCC2)C(=O)C12C=CCCC2 (stereo not given) | nt | nt | -1 | 38 | 97 | nt | nt | nt | nt
Cc1ccccc1C1=N/C(=C/c2cccs2)C(=O)O1 | 93 | 94 | 6 | -25 | 107 | -5 | nt | nt | nt
Cc1nc2ccccc2nc1OCc1cccc(Cl)c1 | 102 | 128* | 0 | -8 | 100 | -1 | 104 | 5 | 106
Cn1c(N)c(C(=O)CSc2nnc(-c3ccccc3F)n2N)c(=O)n(C)c1=O | 56 | 47*[inhibitor] | -1 | -4 | 81 | -19 | 101 | 3 | 104
O=c1c2cc(N3CCOCC3)ccc2[nH]c(=S)n1CCN1CCCC1 | 101 | 101 | 2 | 8 | 101 | 2 | nt | nt | nt
COCCNC(=S)NCCCNc1nc2cc3c(cc2cc1C#N)OCO3 | 105 | 103 | -1 | -1 | 99 | 4 | nt | nt | nt
COc1ccc(OC)c(NC(=O)c2cc3ccccc3cc2OC)c1 | 106 | 103 | -1 | -7 | 98 | 28* | 109 | 4 | 104
COC(=O)CSc1nc(-c2ccccc2)cc(-c2ccco2)c1C#N | 123 | 125* | 1 | -8 | 99 | 5 | 106 | 4 | 106
CS(=O)(=O)N1N=C(c2cccs2)CC1c1ccc(F)cc1 (stereo not given) | 22*[inhibitor] | 81 | -8 | -4 | 108 | -7 | 91 | -19 | 93
CCOC(=O)c1cnn(CCOC(=O)C2CC2)c1NC(=O)C1CC1 | 102 | 103 | 0 | -11 | 99 | 9 | nt | nt | nt
Cc1cccc(N(C(=O)Cn2nnc3ccccc32)C(C(=O)NC(C)(C)C)c2ccsc2)c1C (stereo not given) | 95 | 98 | -1 | -16 | 98 | -5 | nt | nt | nt
CN(C)C(=O)COC(=O)c1cccc(CN2C(=O)c3ccccc3C2=O)c1 | 84 | 71*[inhibitor] | -3 | -20 | 100 | -3 | 100 | 0 | 103
CSc1scc2c1-c1nc(SCC(=O)C(C)(C)C)ncc1CC2 | 68 | 66*[inhibitor] | 4 | -17 | 97 | -34 | 102 | 1 | 105
COc1cc(NS(=O)(=O)c2ccc(NC(=S)NC(=O)/C=C/c3ccc(OC)c(OC)c3)cc2)ncn1 | 93 | 103 | -5 | -20 | 103 | -6 | nt | nt | nt
CN(C(=O)c1cccc(NC(=O)Cc2ccc(NC(=O)C3CCCN(C(=O)c4ccccc4)C3)cc2)c1)C1CCCC1 (stereo not given) | nt | nt | -1 | 0 | 95 | nt | nt | nt | nt
O=C(CC(c1ccco1)S(=O)(=O)c1ccccc1)c1ccccc1 (stereo not given) | 118 | 136* | -3 | -11 | 97 | 1 | 98 | 3 | 102
C=C(C)CSc1nc2sc3c(c2c(=O)n1-c1ccc(OC)cc1)CCN(C)C3 | 115 | 103 | 1 | 7 | nt | 12 | nt | nt | nt
COC(C(=O)Nc1ccnn1C1CCN(Cc2cnn(C(C)C)c2)CC1)c1ccccc1 (stereo not given) | 107 | 104 | 1 | 1 | 103 | 8 | nt | nt | nt
CS(=O)(=O)Nc1ccc(C2=NN(S(=O)(=O)c3ccccc3)C(c3cccs3)C2)cc1 (stereo not given) | nt | 7.0*[inhibitor] | 0 | 0 | 142 | nt | 79 | -1 | 73
COc1cc(/C=N/NC(=S)Nc2cccc(C(=O)O)c2)ccc1O | 111 | 143* | 0 | 38 | 94 | 2 | 102 | 9 | 102
CC1CN(S(=O)(=O)c2ccc(C(=O)N(CCCN(C)C)c3nc4cc5c(cc4s3)OCCO5)cc2)CC(C)O1 (stereo not given) | nt | nt | -1 | 3 | 94 | nt | nt | nt | nt
Nc1[nH]c(C(=O)c2ccccc2)c(-c2ccc(Cl)cc2)c1C(=O)NCCc1c[nH]c2ccccc12 | nt | nt | nt | nt | 102 | nt | nt | nt | nt
CCCCCCCCC1=NCCc2c1[nH]c1ccccc21 | 159* | 99 | 0 | -15 | 109 | 54* | 157 | 25 | 100
SMILES | MEKK2 WT-MEK5 | MEKK3 PB1 HTS | CRFR2-BP ag | CRFBP-R2 block | ABCB6 inh MLPCN | MEKK2mut PB1 HTS | MEKK2wt confirm | MEKK2mut-MEK5 | MEKK3-MEK5 inh
O=C1Cc2ccccc2Sc2cc(OCCCN3CCCCC3)ccc21 | 108 | 75*[inhibitor] | 0 | -25 | 96 | 1 | 118 | -1 | 99
COc1cccc(NC(=O)[C@H](C)NC(=O)N2CCn3c2nc2ccccc23)c1 | 107 | 105 | 1 | -1 | 98 | 2 | nt | nt | nt
COc1ccc(-n2cc(CNCCc3ncc(C)[nH]3)c(-c3ccccc3Cl)n2)cc1 | 153* | 104 | -1 | 4 | 101 | -5 | 167 | 38 | 108
COc1ccc(OC)c(-c2oc3ccccc3c(=O)c2O)c1 | 107 | 76 | 1 | -9 | 103 | 4 | nt | nt | nt
COc1ccc(CNCCC(c2ccccc2)c2ccc(OC(C)C)cc2)cc1OC (stereo not given) | 151* | 106 | 8 | -13 | 98 | 22 | 147 | 34 | 110
N/C(Cc1cccc2ccccc12)=N\O | 100 | 102 | 1 | -1 | 104 | 3 | nt | nt | nt
Cc1c(C(=O)NCCN2CCOCC2)oc2ccc(Br)cc12 | nt | nt | -1 | -3 | 99 | nt | nt | nt | nt
COc1cc(OC)cc(C(=O)NNC(=O)c2ccccn2)c1 | 106 | 135* | 0 | 7 | 101 | 0 | 113 | 5 | 105
O=[N+]([O-])c1cc(/C=N/n2c(-c3ccncc3)n[nH]c2=S)ccc1Cl | 106 | 113 | 0 | -9 | 106 | -8 | nt | nt | nt
O=C(Nc1nnc(S(=O)(=O)N2CCCCCC2)s1)c1ccc(Br)cc1 | 101 | 102 | 11 | 30 | 100 | 2 | nt | nt | nt
Cc1ccc2c(c1)c1c3n2CCN(CC(O)CNC(C)C)C3CCC1 (stereo not given) | 169* | 107 | 1 | -9 | 95 | 12 | 119 | 4 | 98
COc1ccc2cc1Oc1ccc(cc1)CC1c3c(cc(OC)c4c3Oc3cc5c(cc3O4)CCNC5C2)CCN1C (stereo not given) | 186* | 75 | 3 | -2 | 102 | 30* | 174 | 50 | 107
O=C(c1ccc(Cl)cc1)N1CCN(CCc2ccccn2)CC1 | 106 | 99 | -2 | 10 | 92 | 0 | nt | nt | nt

Source: PubChem BioAssay
